Sfp inh = Sfp phosphopantetheinyl transferase inhibition; AID 1490; Biochemical Sfp PPTase activity, qHTS; Q9F4F7; 3.5% of 310,000 active; Potency, µM, inactives show largest response in the series, negative = inhibition, hits mostly inhibitors;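 further: the enzyme is Sfp with the accession as filed and its product quenches rhodamine fluorescence; potency means the concentration at half of the fitted maximal effect; 0% = enzyme reaction without inhibitor and -100% = no enzyme wells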
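Fluorescence-quenching assay: 15 nM Sfp-PPTase preincubated 15 min at room temperature with compound, then 5 uM rhodamine-CoA and 12.5 uM BHQ-2-labelled YbbR peptide added. Fluorescence (ex 525/em 598 nm) read at start and after 30 min; difference gives rate.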
JMJD2E inh = JMJD2E (human) inhibition; AID 2147; JMJD2E catalytic domain, FDH-coupled NADH fluorescence (FDH is formaldehyde dehydrogenase); 1.6% of 230,000 active; B2RXH2; Potency, µM (highest dose often 57.1 µM), inactives show at the top dose activity change, negative = inhibition, most hits filed as inhibitors; active means well fitted inhibition curve with a large enough effect, not every such curve was filed as active; inconclusive means small, poorly fitted or top-dose-only effect, or another doubt; inactive means no such curve, though single readings can be large or run the other way;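 further: potency means the concentration at half of the fitted maximal effect; 0% = wells with enzyme and -100% = buffer wells without enzyme; nearly all actives have a fitted effect of over 50% in size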
Target sequence (B2RXH2 1-337 limits assumed): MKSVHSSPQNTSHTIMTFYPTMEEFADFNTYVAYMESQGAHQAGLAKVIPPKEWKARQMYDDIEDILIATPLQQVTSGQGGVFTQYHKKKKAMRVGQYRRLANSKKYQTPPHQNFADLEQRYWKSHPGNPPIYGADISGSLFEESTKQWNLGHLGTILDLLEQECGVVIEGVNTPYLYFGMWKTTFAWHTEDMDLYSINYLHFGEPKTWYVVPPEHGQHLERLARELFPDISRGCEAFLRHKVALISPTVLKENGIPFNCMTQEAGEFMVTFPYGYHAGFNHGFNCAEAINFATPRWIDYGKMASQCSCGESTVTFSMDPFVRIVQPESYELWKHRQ
Tau FP inhib = inhibitors of human tau fibril formation; Potency, µM (titrated, usually from 57.7 µM), inactives show top-dose activity, negative = inhibition, actives largely listed as inhibitors; K18 P301L tau heparin fibrillization, Alexa594 FP, 6 h; 0.39% of 280,000 active; further: potency means the concentration at half of the fitted maximal effect; nearly all actives have a fitted effect of over 55% in size
Target sequence (P10636 561-689 P618L limits assumed): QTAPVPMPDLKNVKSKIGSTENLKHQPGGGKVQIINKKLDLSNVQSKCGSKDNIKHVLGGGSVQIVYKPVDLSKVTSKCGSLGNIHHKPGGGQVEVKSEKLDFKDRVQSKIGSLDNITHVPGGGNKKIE
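Recombinant K18 P301L […], labeled with Alexa 594 at 0.24 uM over 15 uM unlabeled; heparin inducer 20 uM final; 37 C, 6 hr; FP endpoint.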
Tau fluor cs = counter-screen for tau fibril formation inhibitors. tau K18 P301L Alexa594 fluorescence, heparin fibrillization. Potency, µM (highest dose often 57.7 µM), for the others: top-dose activity change, negative = decrease. 0.93% of 280,000 active; further: potency means the concentration at half of the fitted maximal effect; nearly all actives have a fitted effect of over 55% in size
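Human K18 P301L tau (15 uM unlabeled plus 0.24 uM Alexa 594-labeled, final) in 100 mM sodium acetate pH 7 was mixed with compound and 20 uM heparin and incubated 6 hr at 37 C.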
Tau ThT inhib = tau fibrillization inhibition (ThT binding). recombinant tau K18 P301L (four-repeat tau fragment), heparin-induced fibrillization, ThT fluorescence. Potency, µM (titrated, usually from 57.4 µM), inactives show top-dose activity, negative = inhibition, most hits filed as inhibitors. P10636. AID 1460. 2.1% of 270,000 active; further: potency means the concentration at half of the fitted maximal effect; nearly all actives have a fitted effect of over 55% in size
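Tau K18 P301L fragment (15 uM unlabeled plus 0.24 uM Alexa 594-labeled) in 100 mM sodium acetate pH 7 with compound, fibrillization induced by 20 uM heparin for 6 hr at 37 C. Thioflavin T (30 uM) added, fluorescence read after 1 hr (ex 450, em 510 nm).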
Coupling enz = coupling enzyme interference in Giardia aldolase counter-screen; coupling enzyme system counterscreen, AmpLite Red fluorescence; activity change, negative = inhibition, % at 58.2 µM, hits read low; 0.67% of 290,000 active; in the data active means activity change below about -30%
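Coupling enzymes only (glyceraldehyde-3-phosphate) + compound, at 57.5 uM final, 10 min RT; add substrate/coupling/AmpLite Red mix, 20 min RT; fluorescence ex 525/em 598 nm. Actives flag coupling-system interference.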
The depositor's hits bear a star; [ ] = remark or other dose. This is a sample that favours compounds with a hit; in the whole collection about 5.3% have one here. Unless noted, the call rests on the fitted dose curve; in most records, active means well fitted curve in the direction sought with a large enough effect; inconclusive means small, poorly fitted or top-dose-only effect, or another doubt; inactive means no such curve, though single readings can be large; an effect the other way counts as inactive or inconclusive. Unless noted, on the % scale 0 is the no-effect control and ±100 the full control effect.

For CCOC(=O)c1cnc2ccc(OCC)cc2c1N1CCN(C)CC1 the results were Sfp inh -10%, JMJD2E inh -3%, Tau FP inhib -6%, Tau fluor cs -9%, Tau ThT inhib -13% and Coupling enz -39*.
COC(=O)c1ccc(C(NC(=O)OCc2ccccc2)/C(C)=C/[C@@H](C)C(=O)Nc2ccc(OC)cc2)cc1 (some centres undefined) was read as Sfp inh -7%, JMJD2E inh -8%, Tau FP inhib 8%, Tau fluor cs -16%, Tau ThT inhib -15% and Coupling enz -5.
For Cc1cc(O)c(NC(=S)NC(=O)c2ccc(-c3ccc(Cl)cc3)o2)cc1C the results were Sfp inh inconclusive, JMJD2E inh -8%, Tau FP inhib inconclusive, Tau fluor cs 7.9µM*[quencher], Tau ThT inhib 11µM* and Coupling enz -2.
CCOC(=O)C1CCCN(C2CC(=O)N(c3cccc(C(F)(F)F)c3)C2=O)C1 (centres undefined) was read as Sfp inh 50µM*, JMJD2E inh -6%, Tau FP inhib 6%, Tau fluor cs 2%, Tau ThT inhib -20% and Coupling enz 0.
`CCCCCCCC#Cc1ccccc1/C=N/S(=O)C(C)(C)C` (centres undefined) gave Sfp inh 1%, Tau FP inhib 4%[11.6 µM], Tau fluor cs -9%[11.6 µM], Tau ThT inhib -2%[11.5 µM] and Coupling enz 1.
For COC(=O)N1C(c2ccccc2)=Cc2ccccc2C1CC(C)=O (centres undefined) the results were Sfp inh 3%, JMJD2E inh -26%[11.4 µM], Tau FP inhib 1%[11.6 µM], Tau fluor cs 7%[11.6 µM], Tau ThT inhib 9%[11.5 µM] and Coupling enz 0.
`COc1cc(/C=N/n2c(-c3cc(C)[nH]n3)n[nH]c2=S)ccc1O` gave Sfp inh 50µM*, JMJD2E inh -12%, Tau FP inhib 4%, Tau fluor cs -4%, Tau ThT inhib -9% and Coupling enz 0.
`COc1ccc(NC(=O)NCCN2CCN(c3cccc(Cl)c3)CC2)cc1` gave Sfp inh inconclusive, JMJD2E inh 5%, Tau FP inhib 12%, Tau fluor cs -17%, Tau ThT inhib -17% and Coupling enz -32*.
For CC(=O)c1ccc(N2CCC(c3cc(-c4ccc(Cl)cc4)n[nH]3)CC2)c([N+](=O)[O-])c1 the results were Sfp inh -9%, JMJD2E inh 4%, Tau FP inhib inconclusive, Tau fluor cs inconclusive, Tau ThT inhib 4.5µM* and Coupling enz -3.
NS(=O)(=O)c1ccc(Nc2nc(-c3ccc(O)cc3)cs2)cc1 was read as Sfp inh -24%, JMJD2E inh -18%, Tau FP inhib 20%, Tau fluor cs inconclusive, Tau ThT inhib 13µM* and Coupling enz -9.
For C(=N\Nc1nc2ccccc2[nH]1)/c1cccc2cccnc12 the results were Sfp inh -8%, JMJD2E inh 25µM*, Tau FP inhib 8%, Tau fluor cs inconclusive, Tau ThT inhib 4.5µM* and Coupling enz -7.
For COc1cc(C2OCC3C(c4ccc(OC5OC(CO)C(O)C(O)C5O)c(OC)c4)OCC23)ccc1O (centres undefined) the results were Sfp inh -6%, JMJD2E inh 28µM*, Tau FP inhib -9%, Tau fluor cs -19%, Tau ThT inhib -20% and Coupling enz -1.
Screening CC(=O)Nc1ccc(Nc2nc(-c3ccccc3)nc3ccccc23)cc1 returned Sfp inh 2%, JMJD2E inh inconclusive, Tau FP inhib -3%, Tau fluor cs 14µM*[quencher], Tau ThT inhib inconclusive and Coupling enz 1.
O=C(/C=C/c1ccc(Br)cc1)NC(=S)NNC(=O)c1ccco1 was read as Sfp inh -3%, JMJD2E inh inconclusive, Tau FP inhib 1%, Tau fluor cs -29%, Tau ThT inhib 16µM* and Coupling enz 0.
Screening COc1ccccc1NC(=O)Nc1ccc(N2CCOCC2)cc1 returned Sfp inh -1%, JMJD2E inh -4%, Tau FP inhib -8%, Tau fluor cs -27%, Tau ThT inhib inconclusive and Coupling enz -1.
For CCOc1ccc(Nc2nn(-c3ccc(OC(F)(F)F)cc3)nc2C(C)=O)cc1 the results were Tau FP inhib -1%, Tau fluor cs 3% and Tau ThT inhib -8%.
